This is an account of results in PMC7819943, “Rice protein-binding microarrays: a tool to detect cis-acting elements near promoter regions in rice”.

Over roughly 35,000 sequences, “fluorescence intensity (a.u.)” has its median near 10,000; the highest 2% begin near 52,000. Shown is part of a subset that was picked to be rich in the highest values.

In this test the target is T1, OsWOX13 (Oryza sativa, UniProt Q5QMM3 1-267).
T1 sequence: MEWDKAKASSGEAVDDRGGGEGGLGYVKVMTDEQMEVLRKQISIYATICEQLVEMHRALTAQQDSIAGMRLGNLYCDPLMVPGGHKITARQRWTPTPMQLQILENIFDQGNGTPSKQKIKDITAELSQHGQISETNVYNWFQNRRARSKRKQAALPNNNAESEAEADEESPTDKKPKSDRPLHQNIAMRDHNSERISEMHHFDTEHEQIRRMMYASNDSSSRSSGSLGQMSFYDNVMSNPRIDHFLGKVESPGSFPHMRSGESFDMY
Nature of the test: protein-binding microarray (RPBM); PBS, 2% BSA, 51.3 ng/ul salmon testes DNA, 50 uM zinc acetate, 200 nM TF, 25 C, 1 h; high values mean tight binding. Particulars: protein: recombinant; tags: N-terminal polyhistidine and DsRed monomer fusion (pET32a); label: CyDye5-dUTP incorporated in the synthesized complementary strand; 3' TTTTT single-stranded linker to array surface; dsDNA, one strand shown. The gist of the method: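 The binding signal is fluorescence intensity per array feature (arbitrary units). Readings came from an Axon 4000B scanner after a washed, 2% BSA-blocked, double-stranded custom Agilent array had been incubated for 1 h at 25 °C with 200 nM protein and 50 µM zinc acetate. The protein was a Ni–NTA-purified transcription factor fused N-terminally to polyhistidine and DsRed, expressed in E. coli BL21-CodonPlus.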
As for “AAACCTATGACAATCAACCTTTTGACTGTCATACTAGCTCCGGAGTCACCTAGTGCAG”, the binding signal was 9360 fluorescence intensity (a.u.).

As for “TACATACAAGTTACAGTGTAATTACACTACGATTGTACTACGGAGTCACCTAGTGCAG”, the binding signal is 3630 fluorescence intensity (a.u.).

Turning to “TCTAGAGAATTAGCCCTGATTATAATGTGAGACTTTGCATCGGAGTCACCTAGTGCAG”, the binding signal was 4870 fluorescence intensity (a.u.).

In the case of “ATTATTTGTGATTTGATTGCTAGTGATTTGAACTAATGGCCGGAGTCACCTAGTGCAG”, the binding signal is 64300 fluorescence intensity (a.u.).

As to “AATTCAAGCTCATCACTGATTTGATAAGACATTAAGATAGCGGAGTCACCTAGTGCAG”, the binding signal is 4050 fluorescence intensity (a.u.).

With “CCCTTACTGATTGGACGGTCCCGCGCATAAGCATGCGCACCGGAGTCACCTAGTGCAG”, the binding signal is 27800 fluorescence intensity (a.u.).

As to “CACAATTCCTTCTAATTATTTGATAATCAAGTTTCTCCTTCGGAGTCACCTAGTGCAG”, the binding signal is 9620 fluorescence intensity (a.u.).

“GACTTGACTAATTGATTTGTGTAGATTTCTAAAAGCAAGGCGGAGTCACCTAGTGCAG”: the binding signal is 58600 fluorescence intensity (a.u.).

Take “GGTTCAACGGTACCCTTGATTGCTATAGAGAGTGATATATCGGAGTCACCTAGTGCAG”: the binding signal is 4670 fluorescence intensity (a.u.).

For the sequence “ATGGATTAATTAGGCTCAAAAGATTTGTCTCACTATTTCCCGGAGTCACCTAGTGCAG”, the binding signal is 13500 fluorescence intensity (a.u.).

With “ATTTGCTAATGACGGATTAATTAGATTTAATAAATTCATCCGGAGTCACCTAGTGCAG”, the binding signal was 39700 fluorescence intensity (a.u.).

For “ATACTAATTACTTAATTAGTGACCAGTGATCACTTGTGTGCGGAGTCACCTAGTGCAG”, the binding signal is 45800 fluorescence intensity (a.u.).

Turning to “TTAAATTTATACCCCACTTATATCTCACTTACACATCACTCGGAGTCACCTAGTGCAG”, the binding signal was 7930 fluorescence intensity (a.u.).

Turning to “TATTGATATGATTTAAATTGTCCTTGGTCTTGGTGTATAACGGAGTCACCTAGTGCAG”, the binding signal is 40700 fluorescence intensity (a.u.).

For “CCAAACAATTTCAGTTTCATCTAAATTGGAGTGGAGCTGGCGGAGTCACCTAGTGCAG”, the binding signal was 11400 fluorescence intensity (a.u.).

As to “TTTAGTAATTGGTAGAGCTCAAATTTCTAAATTTAACTTCCGGAGTCACCTAGTGCAG”, the binding signal is 6730 fluorescence intensity (a.u.).

Take “CATGATTAATTAAATATTAACGATCATAAATTTGAAAATTCGGAGTCACCTAGTGCAG”: the binding signal is 29300 fluorescence intensity (a.u.).

In the case of “ACTTGACAGGAATTGCAGAAAGGCCCCTCGCCAAAACTCACGGAGTCACCTAGTGCAG”, the binding signal is 30900 fluorescence intensity (a.u.).

“AATTTGATTGATTTTACTCTCGAGCCAATTGAGATGTCTGCGGAGTCACCTAGTGCAG”: the binding signal was 64800 fluorescence intensity (a.u.).

Take “GGAACAGGTACCATAATTGTTAATAACCTAATACTGGGCCCGGAGTCACCTAGTGCAG”: the binding signal was 5270 fluorescence intensity (a.u.).

Regarding “GAAATTAATAACAAATTAAAACCAGAGCCAGCTGACTGCTCGGAGTCACCTAGTGCAG”, the binding signal was 21700 fluorescence intensity (a.u.).

Take “AGAGAATTGAATTAATCCGTGTGATATATCACTAAAATTCCGGAGTCACCTAGTGCAG”: the binding signal was 5900 fluorescence intensity (a.u.).

On to “ATGAATCTAGTCAGATTGGCCAATTTGATTTGTTTTACTCCGGAGTCACCTAGTGCAG”, for which the binding signal is 9360 fluorescence intensity (a.u.).

For “TCTCCAAGATTGATCCGCATCTCCAACTAAACCCTCTCCTCGGAGTCACCTAGTGCAG”, the binding signal was 7230 fluorescence intensity (a.u.).

Regarding “TTGTCCATCACAATTGCTAATTAACTAAGACACCCTTCCTCGGAGTCACCTAGTGCAG”, the binding signal was 21100 fluorescence intensity (a.u.).

As to “ATAAAATAAATGATAATTACATAAATTTCTTTAAATAAGACGGAGTCACCTAGTGCAG”, the binding signal is 10900 fluorescence intensity (a.u.).

Turning to “AGTGATTAATGAGACAAATAGTACTTTATTGTGACAAGTACGGAGTCACCTAGTGCAG”, the binding signal is 30900 fluorescence intensity (a.u.).

Turning to “TGTCTGACTGACTGACTGGCTGCTGCTGCTGCTCATTCCTCGGAGTCACCTAGTGCAG”, the binding signal is 23800 fluorescence intensity (a.u.).

In the case of “ATTCTCTCTTTTGCTCGCTTTGTTCCCTTTTCTTTCTTTTCGGAGTCACCTAGTGCAG”, the binding signal was 3770 fluorescence intensity (a.u.).

With “TCTCGCTTCTGCCACTGCTGGCTGTGCTGCTTCCCTAGCTCGGAGTCACCTAGTGCAG”, the binding signal was 65100 fluorescence intensity (a.u.).

In the case of “GGAATTAATTAATGAATCACGTAGGCTACCTGGGTTGAAGCGGAGTCACCTAGTGCAG”, the binding signal is 45800 fluorescence intensity (a.u.).

In the case of “TAAAATTAACGTGGACACTAATCTAGTTTAGACTTTGATTCGGAGTCACCTAGTGCAG”, the binding signal is 15500 fluorescence intensity (a.u.).

As for “ACGTTTAATATTTATAATTAATTTTCAAACATCCGATGTGCGGAGTCACCTAGTGCAG”, the binding signal was 19300 fluorescence intensity (a.u.).

For “TTAATGACTATTTAGTTGACATGTAAGAAACAGGGGATTTCGGAGTCACCTAGTGCAG”, the binding signal is 3450 fluorescence intensity (a.u.).

With “AACTTGCATACCAGTGGAATTCTTCAGGCTGGTCATGGAGCGGAGTCACCTAGTGCAG”, the binding signal was 65500 fluorescence intensity (a.u.).

For the sequence “GCTCGATTGGATAATTCTTCTGCATAACTAGCCAGTGGAGCGGAGTCACCTAGTGCAG”, the binding signal was 26800 fluorescence intensity (a.u.).

In the case of “AAACTTGATGGAATTCTTTAAATGTTCGATTGCTGGAGAGCGGAGTCACCTAGTGCAG”, the binding signal was 16700 fluorescence intensity (a.u.).

In the case of “TTAATTACTATCATTAGTGTTAAGTATATATTAACTAATGCGGAGTCACCTAGTGCAG”, the binding signal is 25900 fluorescence intensity (a.u.).

Turning to “GAACTTTACCGAATTTGTAAATTAGATGTAAACTCATTTTCGGAGTCACCTAGTGCAG”, the binding signal was 3580 fluorescence intensity (a.u.).

Take “GTGCCATTAATTTTGACTACTACTTGTGTGTCCTATCAAACGGAGTCACCTAGTGCAG”: the binding signal is 7280 fluorescence intensity (a.u.).

With “TTGACTGATTGCACGTCCAACCATAATTTCTTTTCGTCCACGGAGTCACCTAGTGCAG”, the binding signal was 58600 fluorescence intensity (a.u.).

For the sequence “ACCCTCATCTCTTCTCCTGATTGAATTGTCTTCCTCAACCCGGAGTCACCTAGTGCAG”, the binding signal is 30400 fluorescence intensity (a.u.).

With “GCGGATTAATTACTACTGGGCTGGCATTCTGATCACTTTGCGGAGTCACCTAGTGCAG”, the binding signal is 25400 fluorescence intensity (a.u.).

In the case of “CCTAATTGACAAATGATTTCACCACGTCCCTTTCCATTTTCGGAGTCACCTAGTGCAG”, the binding signal is 34200 fluorescence intensity (a.u.).

In the case of “ATGCGATTGACTAATTAATTGACTGGGCTTTGGCATTGGGCGGAGTCACCTAGTGCAG”, the binding signal was 65500 fluorescence intensity (a.u.).

As for “CACTTAACTTAATTAGTTAATTATTGCTCTATTTTCTCTGCGGAGTCACCTAGTGCAG”, the binding signal is 60500 fluorescence intensity (a.u.).

Turning to “AATTGGCTTGGCTAATTAATTACTCCATTTGCGAACATGGCGGAGTCACCTAGTGCAG”, the binding signal was 4010 fluorescence intensity (a.u.).
